Results on 40 compounds are retold here after PubChem BioAssay (NCATS).

Records with an inconclusive call do not appear. Active and inactive are the calls of the source. Calls follow the shape of the dose curve; as a rule, active = well fitted cell-killing curve with a large enough effect; inconclusive = small, poorly fitted or top-dose-only effect, or effect the other way; inactive = no such curve, though single readings can be large or run the other way. Positions of bridges follow the written chain, without caps; N, C: chain ends. Non-standard residues stand in square brackets, D forms with d. Residues, ends and D or L forms follow the SMILES beside them. ξ: configuration not given here. *: point of attachment. Octanoyl(6-Me) = CCC(C)CCCCC(=O)*; ξThr(3R) = C[C@@H](O)C(N)C(=O)O; dDab = NCC[C@@H](N)C(=O)O; Dab = NCC[C@H](N)C(=O)O
Potency is read from the fitted curve at half-maximal effect.

The test can be described thus: Quantitative High-Throughput drug screen in 47 multiple myeloma cell lines against the NCATS MIPE library collection: JJN3_DSMZ cell viability assay (AID 1918966; also: nearly all actives have a fitted effect of over 50% in size). Conditions: JJN3 myeloma cells viability, CellTiter-Glo ATP, 48 h; series mostly up to 45.8 µM. The text has this: PI: Beverly A. Mock Ph.D.
Laboratory of Cancer Biology and Genetics,
Center for Cancer Research, National Cancer Institute,
National Institute of Health, Bethesda, Maryland
Drug resistance and disease progression are common in multiple myeloma (MM) patients, underscoring the need for new therapeutic combinations. […] We hypothesized that effective combinations would reduce MYC expression and enhance p16 activity. […] These preclinical data identify potentially useful drug combinations for evaluation in drug-resistant MM and reveal potential mechanisms of combined drug sensitivity.
Described herein is the primary MIPE qHTS used to cherrypick compounds. Validated compounds were then further tested for potential synergistic activiy.
[1] Peat TJ, Gaikwad SM, Dubois W, Gyabaah-Kessie N, Zhang S, Gorjifard S, Phyo Z, Andres M, Hughitt VK, Simpson RM, Miller MA, Girvin AT, Taylor A, Williams D, D'Antonio N, Zhang Y, Rajagopalan A, Flietner E, Wilson K, Zhang X, Shinn P, Klumpp-Thomas C, McKnight C, Itkin Z, Chen L, Kazandijian D, Zhang J, Michalowski AM, Simmons JK, Keats J, Thomas CJ, Mock BA. Drug combinations identified by high-throughput screening promote cell cycle transition and upregulate Smad pathways in myeloma. Cancer Lett. 2023 Aug 1;568:216284. doi: 10.1016/j.canlet.2023.216284. Epub 2023 Jun 24. PMID: 37356470; PMCID: PMC10408729.
SEQUENCE No. (e.g., 1, 2, 3, etc.); […] (e.g., Cells, Incubation, Reagent, etc.); VALUE and DESCRIPTION.
1; Cells; 5 uL; white, solid bottom 1536-well Greiner assay plate.
2; Compounds; 23 nL; Kalypsis pin tool (Wako USA) equipped with a 1536-well pin head to transfer to the assay plates.
3; Incubation; 48 hours; 37C incubation.
4; Reagent;5uL; CellTiter Glo (Promega).
5; Detector; 425V; Luminescence; Viewlux PerkinElmer.
NOTES (numbers refer to Sequence numbers above)
1. The cell-based screening methods employed in this study were like those previously published. Briefly, the corresponding myeloma cell lines were screened in 1,536-well plates with 500 cells, 5-uL per well for inhibition of cell viability (assessed by measuring ATP levels with CellTiterGlo).
2. NCATS MIPE 4.0 library of approved and investigational drugs were added using the Kalypsis pin tool. Wells treated with DMSO only for 100% viability and media only wells for 0% viability were used as controls.
3. The assay plates were covered and incubated for 48 hours in a 37C, 5% CO2 incubator with controlled humidity.
4. After 48 hours, CellTilter-GloTM luminescent substrate mix (Promega) reagent was added to the assay plate and plates we incubated for 5 min at room temperature.
5. Signal was measured as median relative luminescence units on a ViewLux (PerkinElmer) multiplate reader.
[1] Heske CM, Davis MI, Baumgart JT, Wilson K, Gormally MV, Chen L, Zhang X, Ceribelli M, Duveau DY, Guha R, Ferrer M, Arnaldez FI, Ji J, Tran HL, Zhang Y, Mendoza A, Helman LJ, Thomas CJ. Matrix Screen Identifies Synergistic Combination of PARP Inhibitors and Nicotinamide Phosphoribosyltransferase (NAMPT) Inhibitors in Ewing Sarcoma. Clin Cancer Res. 2017 Dec 1;23(23):7301-7311. doi: 10.1158/1078-0432.CCR-17-1121. Epub 2017 Sep 12. PMID: 28899971; PMCID: PMC6636827.
(In general: In ATP-based viability assays light output follows the ATP content of the culture.)
Turning to `C=C1C(=O)O[C@H]2[C@@H]1CCC(C)=CCC[C@@]1(C)O[C@@H]21`, the Potency is 7.43 µM (active). The figure for `Nc1ncn([C@@H]2O[C@H](CO)[C@@H](O)[C@@H]2O)c(=O)n1` is 11.8 µM (active); for `C[C@@H]1CC[C@@]2(OC1)OC1CC3C4CC=C5CC(O)CCC5(C)C4CCC3(C)C1[C@@H]2C` (stereo not given in full) it is “inactive”; for `O=C(O)c1ccc(Nc2ncc3c(n2)-c2ccc(Cl)cc2C(c2c(F)cccc2F)=NC3)cc1` it is 3.72 µM (active). With `c1cncc(CN2CCC(n3ncc4c(N5CCOCC5)nc(-c5ccc6[nH]ccc6c5)nc43)CC2)c1`, the Potency was 5.9 µM (active). The figure for `Cc1coc2c1C(=O)C(=O)c1c-2ccc2c(C)cccc12` is 18.7 µM (active). For `CC(=O)OCC(=O)[C@@]1(O)CC[C@H]2[C@@H]3CCC4=CC(=O)CC[C@]4(C)[C@@H]3C(=O)C[C@@]21C` the value was “inactive”; for `CC(=O)OC[C@@H]1O[C@@H](n2ccc(=O)[nH]c2=O)[C@H](OC(C)=O)[C@H]1OC(C)=O`, “inactive”. Regarding `Cc1[nH]c(C=C2C(=O)Nc3ccccc32)c(C)c1CCC(=O)O`, the Potency was 18.7 µM (active). As to `C=CC[C@@H]1C=C(C)C[C@H](C)C[C@H](OC)[C@H]2O[C@@](O)(C(=O)C(=O)N3CCCC[C@H]3C(=O)O[C@H](C(C)=C[C@@H]3CC[C@H](O)[C@H](OC)C3)[C@@H](C)[C@@H](O)CC1=O)[C@@H](C)C[C@@H]2OC`, the Potency is 0.662 µM (active).

As for `CCC(C)CCCCC(=O)N[C@@H](CCN)C(=O)NC(C(=O)N[C@H](CCN)C(=O)N[C@@H]1CCNC(=O)C([C@@H](C)O)NC(=O)[C@@H](CCN)NC(=O)[C@@H](CCN)NC(=O)[C@@H](CC(C)C)NC(=O)[C@H](Cc2ccccc2)NC(=O)[C@H](CCN)NC1=O)[C@@H](C)O` (stereo partly drawn) ({Octanoyl(6-Me)}-[Dab][ξThr(3R)][dDab][dDab][Dab]F[dL][dDab][dDab][ξThr(3R)]; lactam 4-C), the Potency entry is “inactive”. The figure for `FC(F)(F)c1ccc(Nc2nc3ccc(Oc4ccnc(-c5ncc(C(F)(F)F)[nH]5)c4)cc3[nH]2)cc1` is 20.9 µM (active); for `CCOc1cc2ncc(C#N)c(Nc3ccc(OCc4ccccn4)c(Cl)c3)c2cc1NC(=O)C=CCN(C)C` it is 5.9 µM (active); for `CCNC(=O)c1cc2c(-c3cc(OCCN4CCCC4)c(Cl)cc3Cl)nc(N)nc2s1` it is 2.35 µM (active). On to `CS(=O)(=O)N1CCc2c(-c3cnc(N)nc3)nc(N3CCOCC3)nc21`, for which the Potency was 0.59 µM (active).

Consider `CN(C)CCN1C(=O)c2cccc3cc(N)cc(c23)C1=O`, for which the Potency is 20.9 µM (active). The figure for `CN(C)c1ccc(C(=O)NCCCCCCC(=O)NO)cc1` is 1.05 µM (active). The entry for `C[C@](Cc1c[nH]c2ccccc12)(NC(=O)OC1C2CC3CC(C2)CC1C3)C(=O)NC[C@H](NC(=O)CCC(=O)O)c1ccccc1` (stereo not given in full) is “inactive”; for `Cc1cnc(NC(=O)Nc2cc(Br)c(C)cc2OC[C@@H]2CNCCO2)cn1` it is 18.7 µM (active).

As to `CC(C)(C)[N+]([O-])=Cc1ccc(S(=O)(=O)O)cc1S(=O)(=O)O`, the Potency entry was “inactive”. In the case of `CCOC(=O)N1CCN([N+]([O-])=NOc2ccc([N+](=O)[O-])cc2C#N)CC1`, the Potency was 0.418 µM (active). For `C[C@H](NCc1ccc(OCc2cccc(F)c2)cc1)C(N)=O` the value was 8.33 µM (active); for `N#Cc1ccc(COC[C@H]2O[C@@H](n3c(NCc4ccc(Cl)c(Cl)c4)nc4c(N)ncnc43)[C@@H](O)[C@@H]2O)cc1`, 0.469 µM (active). The entry for `CCCNS(=O)(=O)Nc1ncnc(OCCOc2ncc(Br)cn2)c1-c1ccc(Br)cc1` is “inactive”. For `Cc1cnn(C)c1C(=O)Nc1cc(Nc2ccc3c(C=Cc4ccccn4)n[nH]c3c2)ccc1F`, the Potency was 23.5 µM (active).

For the compound `CC(C)(O)[C@H]1CC[C@@](C)([C@H]2[C@@H](O)C[C@@]3(C)[C@@H]4C[C@H](O[C@@H]5O[C@H](CO)[C@@H](O)[C@H](O)[C@@H]5O)[C@H]5C(C)(C)[C@@H](O[C@@H]6OC[C@@H](O)[C@H](O)[C@@H]6O)CC[C@@]56C[C@@]46CC[C@]23C)O1`, the Potency is 0.418 µM (active). The figure for `c1ccc(CNc2nc(NCc3ccccc3)c3ccccc3n2)cc1` is 23.5 µM (active). For `CCC(C=C[C@@H]1OC(=O)C=C[C@H]1C)=C[C@H](C)CC=CC(C)=C[C@@H](C)C(=O)[C@@H](C)[C@H](O)[C@@H](C)CC(C)=CC(=O)O` the value was 0.022 µM (active); for `CS[C@H]1SC[C@@H]2C(=O)N(C)[C@H](C(C)C)C(=O)OC[C@H](NC(=O)c3cnc4ccccc4n3)C(=O)N[C@H](C)C(=O)N(C)[C@@H]1C(=O)N(C)[C@H](C(C)C)C(=O)OC[C@H](NC(=O)c1cnc3ccccc3n1)C(=O)N[C@H](C)C(=O)N2C`, 0.0053 µM (active); for `O=C(Nc1ccc(Oc2ccnc3[nH]ccc23)c(F)c1)c1cccn(-c2ccc(F)cc2)c1=O`, 20.9 µM (active). For `COc1ccc([C@@H]2CNC(=O)C2)cc1OC1CCCC1`, the Potency result is “inactive”. As to `CC[C@H](CC[C@@H](C)[C@H]1CC[C@H]2[C@@H]3CC=C4C[C@@H](O)CC[C@]4(C)[C@@H]3CC[C@]12C)C(C)C`, the Potency result was “inactive”. As for `CC(=O)[C@]1(O)Cc2c(O)c3c(c(O)c2[C@@H](O[C@H]2C[C@H](N)[C@@H](O)[C@H](C)O2)C1)C(=O)c1ccccc1C3=O`, the Potency was 0.209 µM (active). Regarding `CC(C)(C)c1nc2c3cc[nH]c(=O)c3c3cc(F)ccc3c2[nH]1`, the Potency was 0.662 µM (active). Consider `CC(C)C[C@H](NC(=O)[C@@H](NC(=O)c1cccc(-c2ccccc2)n1)[C@@H](C)O)B(O)O`, for which the Potency is 0.0418 µM (active). The figure for `COc1ccc(Nc2cc(-c3cnc(N)nc3)nc(N3CCOCC3)n2)cn1` is 4.69 µM (active); for `COc1cccc2c1C(=O)c1c(O)c3c(c(O)c1C2=O)C[C@@](O)(C(=O)CO)C[C@H]3O[C@H]1C[C@H](N)[C@H](O)[C@H](C)O1` it is 0.132 µM (active). The entry for `NC(=O)c1cccc(-c2cccc(OC(=O)NC3CCCCC3)c2)c1` is “inactive”; for `CCCCCCCN(CC)CCCC(O)c1ccc(NS(C)(=O)=O)cc1` (stereo not given) it is “inactive”; for `NC(=O)Nc1sc(-c2ccc(F)cc2)cc1C(N)=O` it is 0.418 µM (active).
